PubChem BioAssay AID651610 (Broad Institute, 2012)
“And” between values parts separate entries of the source, which are not always exact repeats. Identical values can stand only once. In all, about 360,000 compounds went through this assay and about 3,900 (1.1%) were called active. Shown is part of a subset that was picked to be rich in actives. Values without a mark were called inactive.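 The calls were made as follows: active = mean replicate inhibition score of at least 50 and every replicate individually at or above 50; inconclusive = only one of the two criteria met; inactive = mean below 50 and not all replicates reaching 50.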

Assay: blockers of JRFL envelope-mediated fusion – HeLa-JRFL effector, CEM21 target cells, luciferase, primary screen (AID 651610);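 also: 0% = plate neutral controls and 100% = maraviroc near 300 nM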
Details: HeLa-JRFL Env/CEM21 cell fusion, stronger effect = higher value

Work on `O=C(O)CCCCCNc1ncnc2ccc(Br)cc12` yielded an inhibition (at 16.7 µM unless noted) of 26.9% [at 12.3 µM].
With `Brc1ccc2ncnc(NCc3cccnc3)c2c1` the inhibition (at 16.7 µM unless noted) was 43.2% [at 12.3 µM].
For `C=CCNc1ncnc2ccc(Br)cc12`, the inhibition (at 12.3 µM) was 92.8% (active) and the inhibition (at 16.7 µM) was 9.63% and 27.5%.
For `CN1CCN(C(=O)C[C@H]2C[C@H]3c4cc(NC(=O)Nc5ccccc5F)ccc4O[C@H]3[C@H](CO)O2)CC1`, the inhibition (at 16.7 µM unless noted) was -13.6%.
Molecule `COc1ccccc1CNC(=O)C[C@@H]1C[C@@H]2c3cc(NC(=O)C4CCOCC4)ccc3O[C@@H]2[C@@H](CO)O1` has an inhibition (at 16.7 µM unless noted) of -2.64%.
For `O=C(Nc1ccc(CN2CCOCC2)cc1)c1cc(Cl)ccc1Cl`, the inhibition (at 16.7 µM unless noted) was -16% [at 12.3 µM].
In the case of `Cn1c(CN2CCOCC2)nc2cc(NC(=O)c3ccc(Cl)cc3)ccc21`, the inhibition (at 16.7 µM unless noted) is reported as 66.4% [at 12.3 µM] (active).
For `CCOC(=O)N1CCN(Cc2nc3cc(NC(C)=O)ccc3n2C)CC1`, the inhibition (at 16.7 µM unless noted) was 9.8% [at 12.3 µM].
Work on `CNC[C@@H]1Oc2cc(-c3ccccc3OC)ccc2S(=O)(=O)N([C@@H](C)CO)C[C@H]1C` yielded an inhibition (at 16.7 µM unless noted) of -40.9%.
Molecule `CCCNC(=O)N(C)C[C@H]1Oc2cc(-c3ccncc3)ccc2S(=O)(=O)N([C@H](C)CO)C[C@H]1C` has an inhibition (at 16.7 µM unless noted) of -10.2%.
`CC(=O)c1c(C)[nH]c(C(=O)OCC(=O)NCCC(C)C)c1C` gave an inhibition (at 16.7 µM unless noted) of 38.2% [at 12.3 µM].
In the case of `CC(=O)c1c(C)[nH]c(C(=O)OCC(=O)Nc2cc(S(=O)(=O)N3CCCCC3)ccc2C)c1C`, the inhibition (at 16.7 µM unless noted) is reported as 0.591% [at 12.3 µM].
In the case of `CC(=O)c1c(C)[nH]c(C(=O)OCC(=O)Nc2c(C)cccc2C)c1C`, the inhibition (at 16.7 µM unless noted) is reported as 76.4% [at 12.3 µM] (active).
Molecule `CO[C@@H]1CN(C)C(=O)c2cc(NS(=O)(=O)c3ccccc3C)ccc2OC[C@@H](C)N(S(C)(=O)=O)C[C@@H]1C` has an inhibition (at 16.7 µM unless noted) of 23.9%.
For `C[C@@H]1CN([C@@H](C)CO)C(=O)c2cc(-c3ccccc3F)cnc2O[C@@H]1CN(C)Cc1cccc(F)c1`, the inhibition (at 16.7 µM unless noted) was 6.32%.
`O=C(COC(=O)C1CCCO1)Nc1nc(-c2ccc(F)cc2)cs1` (stereo unspecified) showed an inhibition (at 16.7 µM unless noted) of -32.6% [at 12.3 µM].
For `CC1CCCC(C)N1C(=O)CN1CCN(c2nc(-c3ccc(F)cc3)cs2)CC1` (stereo unspecified), the inhibition (at 16.7 µM unless noted) was 57.8% [at 12.3 µM] (active).
Work on `Cc1cccc(C)c1NC(=O)CN1CCN(c2ccc(F)cc2)CC1` yielded an inhibition (at 16.7 µM unless noted) of -17.6% [at 12.3 µM].
In the case of `C[C@@H]1CN([C@@H](C)CO)S(=O)(=O)c2ccc(C#Cc3ccccc3F)cc2O[C@H]1CN(C)C(=O)c1ccc2c(c1)OCO2`, the inhibition (at 16.7 µM unless noted) is reported as 48.7%.
With `CCC(=O)N(C)C[C@@H]1Oc2cc(C#Cc3cccnc3)ccc2S(=O)(=O)N([C@H](C)CO)C[C@@H]1C` the inhibition (at 16.7 µM unless noted) was 19.7%.
